# Measurements published in the antibiotic and cytotoxicity screens of Wong et al. (2023).
# About 3,300 (8.5%) of roughly 39,000 compounds were called active. For the sample, actives were picked, then their nearest neighbours and some compounds at random.
# Test system: HepG2
# Test: cytotoxicity call (relative viability < 0.9)
# Details: 10 µM
row,SMILES,cytotoxicity call
1,Cc1ccc(S(=O)(=O)Nc2ccc3c(c2)CC(=O)N([C@H](C)CO)C[C@@H](C)[C@H](CN(C)Cc2ccc(Cl)c(Cl)c2)O3)cc1,inactive
2,Cc1ccc(S(=O)(=O)Nc2ccc3c(c2)C(=O)N([C@H](C)CO)C[C@H](C)[C@@H](CN(C)Cc2ccc(C(F)(F)F)cc2)OCCCC[C@@H](C)O3)cc1,inactive
3,Cl.O=c1n(CCCN2CCN(c3cccc(Cl)c3)CC2)nc2ccccn12,inactive
4,C[C@H](CO)N1C[C@H](C)[C@H](CN(C)Cc2ccc(Cl)c(Cl)c2)Oc2ccc(NC(=O)CCCCCC(=O)Nc3ccccc3N)cc2CC1=O,inactive
5,COCC(=O)Nc1ccc2c(c1)C(=O)N(C)C[C@H](OC)[C@H](C)CN(Cc1cccc(F)c1)[C@H](C)CO2,inactive
6,C[C@@H]1CN([C@H](C)CO)S(=O)(=O)c2ccc(Br)cc2O[C@H]1CN(C)C(=O)c1cnccn1,inactive
7,C[C@H]1CN([C@@H](C)CO)C(=O)c2cccc(NC(=O)c3cnccn3)c2O[C@H]1CN(C)S(=O)(=O)c1ccc(F)cc1,inactive
8,C[C@@H]1CCCCO[C@@H](CN(C)Cc2ccc(Cl)c(Cl)c2)[C@@H](C)CN([C@@H](C)CO)C(=O)c2cc(NS(=O)(=O)c3cccs3)ccc2O1,active
9,CC(C)(C)c1ccc(C(O)CCCN2CCC(C(O)(c3ccccc3)c3ccccc3)CC2)cc1 (centres undefined),active
10,COc1ccc(CN(C)C[C@@H]2OCCCC[C@@H](C)Oc3ccc(NC(=O)Nc4ccc5c(c4)OCO5)cc3C(=O)N([C@@H](C)CO)C[C@H]2C)cc1,active
11,CC(C)C#Cc1ccc2c(c1)O[C@H](CN(C)S(=O)(=O)c1cn(C)cn1)[C@@H](C)CN([C@@H](C)CO)S2(=O)=O,inactive
12,COc1ccc(NC(=O)Nc2ccc3c(c2)C(=O)N([C@@H](C)CO)C[C@@H](C)[C@@H](CN(C)Cc2ccc(C(F)(F)F)cc2)OCCCC[C@H](C)O3)cc1,active
13,C[C@H]1CCCCO[C@@H](CN(C)C(=O)Nc2ccc3c(c2)OCO3)[C@@H](C)CN([C@@H](C)CO)C(=O)c2cc(NC(=O)Nc3ccc(C(F)(F)F)cc3)ccc2O1,inactive
14,C[C@H]1[C@H]([Si](C)(C)F)[C@@H](CCO)O[C@]12C(=O)N(Cc1ccccc1)c1ccc(N3C(=O)c4ccccc4Oc4ccccc43)cc12,inactive
15,C[C@H]1CN([C@@H](C)CO)C(=O)Cc2cc(NC(=O)C3CC3)ccc2O[C@@H]1CN(C)S(=O)(=O)c1ccccc1,inactive
16,C[C@@H]1CCCCO[C@@H](CN(C)S(=O)(=O)c2ccc(Cl)cc2)[C@@H](C)CN([C@@H](C)CO)C(=O)c2cc(NC(=O)Nc3ccc(C(F)(F)F)cc3)ccc2O1,inactive
17,CC(C)NC(=O)N(C)C[C@@H]1Oc2ccc(NC(=O)Cn3cnnn3)cc2C(=O)N([C@H](C)CO)C[C@@H]1C,inactive
18,C[C@@H]1CN([C@H](C)CO)C(=O)c2cccc(NS(C)(=O)=O)c2O[C@@H]1CN(C)S(=O)(=O)c1ccccc1,inactive
19,CO[C@H](C(=O)[C@@H](O)[C@@H](C)O)[C@@H]1Cc2cc3cc(O[C@H]4C[C@@H](O[C@H]5C[C@@H](O)[C@H](O)[C@@H](C)O5)[C@@H](O)[C@@H](C)O4)c(C)c(O)c3c(O)c2C(=O)[C@H]1O[C@H]1C[C@@H](O[C@H]2C[C@@H](O[C@H]3C[C@](C)(O)[C@H](O)[C@@H](C)O3)[C@H](O)[C@@H](C)O2)[C@H](O)[C@@H](C)O1,active
20,COc1ccc(S(=O)(=O)N(C)C[C@H]2OCCCC[C@H](C)Oc3ccc(NC(=O)Nc4ccc(F)cc4)cc3C(=O)N([C@@H](C)CO)C[C@H]2C)cc1,inactive
21,Cc1ccc(OC(=O)N(C)C[C@@H]2OCc3ccccc3-c3ccccc3C(=O)N([C@@H](C)CO)C[C@H]2C)cc1,inactive

row,SMILES,cytotoxicity call
1,COc1ccc(S(=O)(=O)N(C)C[C@@H]2Oc3cc(C#CC4CC4)ccc3S(=O)(=O)N([C@H](C)CO)C[C@@H]2C)cc1,inactive
2,CC(C)NC(=O)Nc1cccc2c1O[C@@H](CN(C)Cc1ccc(Oc3ccccc3)cc1)[C@@H](C)CN([C@H](C)CO)C2=O,inactive
3,C[C@@H]1CN([C@H](C)CO)C(=O)c2ccccc2-c2ccccc2CO[C@@H]1CN(C)C(=O)Nc1ccc(-c2ccccc2)cc1,inactive
4,COc1ccc(C=CC(=O)c2cc(O)ccc2O)cc1,active
5,C[C@@H]1CN([C@@H](C)CO)C(=O)c2cccc(NC(=O)c3cnccn3)c2O[C@@H]1CN(C)S(=O)(=O)c1cccs1,inactive
6,C[C@@H]1CCCCO[C@H](CN(C)C(=O)C2CCCCC2)[C@@H](C)CN([C@H](C)CO)C(=O)c2cc(NS(=O)(=O)c3ccc(Cl)cc3)ccc2O1,inactive
7,C[C@@H]1CN([C@@H](C)CO)C(=O)c2cccc(NC(=O)Nc3ccc(C(F)(F)F)cc3)c2O[C@@H]1CN(C)S(=O)(=O)c1ccc(Cl)cc1,inactive
8,C[C@H](CO)N1C[C@H](C)[C@H](CN(C)Cc2ccc(C(=O)O)cc2)OCCCC[C@H](C)Oc2ccc(NC(=O)NC3CCCCC3)cc2C1=O,inactive
9,CN(C)CCC(c1ccc(Br)cc1)c1ccccn1.O=C(O)C=CC(=O)O (centres undefined),active
10,COc1ccc(S(=O)(=O)N(C)C[C@@H]2Oc3ccc(NS(=O)(=O)c4ccc(F)cc4)cc3CC(=O)N([C@@H](C)CO)C[C@@H]2C)cc1,inactive
11,C[C@@H]1CCCCO[C@H](CN(C)C(=O)Nc2cccc3ccccc23)[C@@H](C)CN([C@H](C)CO)C(=O)c2cc(NC(=O)CCC(F)(F)F)ccc2O1,inactive
12,CN(C)c1ccc(O)c2c1C[C@@H]1C[C@@H]3[C@@H](N(C)C)C(=O)C(C(N)=O)=C(O)[C@]3(O)C(=O)[C@H]1C2=O,inactive
13,C[C@H]1CN([C@@H](C)CO)C(=O)c2cc(C#CC3(O)CCCC3)cnc2O[C@@H]1CN(C)C(=O)Cc1ccccc1,inactive
14,CCS(=O)(=O)N1C[C@]2(CN(C2)C(=O)CN2CCOCC2)c2c(n(c3cc(ccc23)OC)C)[C@H]1CO,inactive
15,COc1cc(OC)cc(C(=O)N(Cc2ccco2)Cc2cc3ccc(SC)cc3nc2-c2cccc(OC)c2)c1,inactive
16,Cc1cccc(S(=O)(=O)N2C[C@H](O)COC[C@@H]3O[C@@H](CC(=O)NCc4ccncn4)CC[C@H]32)c1,inactive
17,C[C@@H]1CCCCO[C@H](CN(C)C(=O)NC2CCCCC2)[C@H](C)CN([C@@H](C)CO)C(=O)c2cc(NC(=O)c3ccncc3)ccc2O1,inactive
18,C[C@H](CO)N1C[C@H](C)[C@@H](CN(C)Cc2ccc3c(c2)OCO3)OCCCC[C@H](C)Oc2ccc(NC(=O)Nc3cccc4ccccc34)cc2C1=O,inactive
19,COC(=O)c1c(C(=O)OC)c2n(c(=O)c1-c1ccccc1)[C@@H]1c3ccccc3O[C@@](CO)([C@@H]1CO)N2C,inactive
20,CO[C@H](CN(C)S(=O)(=O)c1ccc(C)cc1)[C@@H](C)CN([C@@H](C)CO)S(=O)(=O)c1cccc(Cl)c1,inactive
21,CC(=O)[C@@H](OC(=O)CS(C)(=O)=O)C(=O)NCc1ccccc1,inactive

row,SMILES,cytotoxicity call
1,CC(C)NC(=O)Nc1cccc2c1O[C@H](CN(C)S(=O)(=O)c1cccs1)[C@H](C)CN([C@H](C)CO)C2=O,inactive
2,C[C@@H]1CN([C@@H](C)CO)S(=O)(=O)c2ccc(-c3cccc(F)c3)cc2O[C@@H]1CN(C)S(C)(=O)=O,inactive
3,C[C@@H]1CN([C@H](C)CO)C(=O)Cc2cc(NC(=O)CCCCCC(=O)Nc3ccccc3N)ccc2O[C@H]1CN(C)Cc1ccccc1,inactive
4,C[C@H](CO)N1C[C@H](C)[C@@H](CN(C)CC2CC2)Oc2ccc(NC(=O)CCN3CCOCC3)cc2CC1=O,inactive
5,C[C@@H]1CCCCO[C@H](CN(C)Cc2ccc(C(F)(F)F)cc2)[C@@H](C)CN([C@@H](C)CO)C(=O)c2cc(NC(=O)C3CCCCC3)ccc2O1,active
6,CCS(=O)(=O)N1CCNCC1,inactive
7,C=CCC[C@@H](Cc1ccc(F)cc1)C(=O)OC[C@@H](NC(=O)[C@@H](CC=C)CC(=O)N(CCO)Cc1ccccc1)c1ccccc1,active
8,CN1CCN(C(=O)C[C@H]2CC[C@@H]3[C@@H](COc4ccc(NC(=O)c5ccc(F)c(F)c5)cc4C(=O)N3C)O2)CC1,inactive
9,Cc1ccc(S(=O)(=O)Nc2ccc3c(c2)C(=O)N([C@H](C)CO)C[C@@H](C)[C@@H](CN(C)Cc2ccc(C(F)(F)F)cc2)OCCCC[C@H](C)O3)cc1,active
10,COc1ccc(NC(=O)Nc2cccc3c2O[C@H](CN(C)C(=O)Nc2ccc(C(F)(F)F)cc2)[C@H](C)CN([C@H](C)CO)C3=O)cc1,inactive
11,C[C@@H]1CCCCO[C@@H](CN(C)C(=O)Nc2ccc3c(c2)OCO3)[C@H](C)CN([C@H](C)CO)C(=O)c2cc(NS(=O)(=O)c3ccc(Cl)cc3)ccc2O1,inactive
12,C[C@H](CO)N1C[C@H](C)[C@@H](CN(C)Cc2ccc(C(=O)O)cc2)Oc2c(NC(=O)Nc3ccc(C(F)(F)F)cc3)cccc2C1=O,inactive
13,C[C@@H]1CCCCO[C@@H](CN(C)C(=O)Cc2ccccc2)[C@H](C)CN([C@@H](C)CO)C(=O)c2cc(NC(=O)Nc3ccc(C(F)(F)F)cc3)ccc2O1,inactive
14,Cc1ccc(-c2nc(Nc3cccc(Cl)c3)sc2C)cc1,inactive
15,COCC(=O)N1C[C@H](C)[C@H](OC)CN(C)C(=O)c2cc(NC(=O)Nc3ccccc3)ccc2OC[C@H]1C,inactive
16,C[C@H]1CN([C@@H](C)CO)C(=O)c2ccccc2-c2ccccc2CO[C@H]1CN(C)C(=O)c1cc(Cl)cc(Cl)c1,inactive
17,COc1ccc(CCNC(=O)[C@@]2(Cc3ccccc3I)c3ccccc3C(=O)N(Cc3ccccc3OC)[C@H]2c2ccc(CO)cc2)cc1,inactive
18,COc1ccc(S(=O)(=O)N[C@H]2C=C[C@H](CC(=O)NCCc3ccncc3)O[C@@H]2CO)cc1,inactive
19,O=C(O)CC1CCOCC1,inactive
